The list is not random: actives were taken first. Their share in the collection is about 3.4%.
proKLK7 act: activates the human kallikrein-7 zymogen; P49862; purified proKLK7, EDANS-DABCYL substrate fluorescence; 100% is mature enzyme control, 0% vehicle; activation, % at 7 µM; hit rate 0.9% among 370,000;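 active = activation above the mean of all tested compounds plus 3 SD, computed per campaign excluding outliers beyond control limits, cut at about 13% in these data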
PLC-gamma1 inh: inhibitors of human phospholipase C gamma1; purified PLC-gamma1, fluorogenic substrate, fluorescence; inhibition, % at 12.2 µM; hit rate 0.84% among 370,000; AID 720700; in the data active = inhibition above about 9.5%
ADAM10 inh: inhibitors of human ADAM10; hit rate 0.62% among 370,000; recombinant ADAM10, EDANS/DABCYL FRET peptide cleavage, 3 h; O14672; inhibition, % at 7 µM; AID 720582;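 active = inhibition above a per-campaign cutoff equal to the mean of compounds falling between control-based bounds plus 3 SD, cut at about 20% in these data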;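 note: 0% = DMSO wells while the 100% control is not disclosed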
ADAM17 inh: inhibits human ADAM17; P78536; recombinant ADAM17, EDANS/DABCYL FRET peptide cleavage; inhibition, % at 6.95 µM; hit rate 0.83% among 370,000;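 active = inhibition above the mean of compounds lying between control limits plus 3 SD, set per campaign, cut at about 8.5% in these data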;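 note: 0% = DMSO-only wells as the low control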
sPLA2-III inh: Blocks human group III sPLA2 activity; Q9NZ20; QFRET BODIPY PC-A2 liposome hydrolysis, fluorescence; inhibition, % at 12.2 µM; hit rate 0.56% among 370,000; AID 743126;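 active = inhibition above mean plus 3 SD of compounds lying within the high and low control bounds, cut at about 19% in these data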;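 note: 0% = median of test compound wells and 100% = no enzyme DMSO wells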
Target sequence (Q9NZ20 whole entry, looked up): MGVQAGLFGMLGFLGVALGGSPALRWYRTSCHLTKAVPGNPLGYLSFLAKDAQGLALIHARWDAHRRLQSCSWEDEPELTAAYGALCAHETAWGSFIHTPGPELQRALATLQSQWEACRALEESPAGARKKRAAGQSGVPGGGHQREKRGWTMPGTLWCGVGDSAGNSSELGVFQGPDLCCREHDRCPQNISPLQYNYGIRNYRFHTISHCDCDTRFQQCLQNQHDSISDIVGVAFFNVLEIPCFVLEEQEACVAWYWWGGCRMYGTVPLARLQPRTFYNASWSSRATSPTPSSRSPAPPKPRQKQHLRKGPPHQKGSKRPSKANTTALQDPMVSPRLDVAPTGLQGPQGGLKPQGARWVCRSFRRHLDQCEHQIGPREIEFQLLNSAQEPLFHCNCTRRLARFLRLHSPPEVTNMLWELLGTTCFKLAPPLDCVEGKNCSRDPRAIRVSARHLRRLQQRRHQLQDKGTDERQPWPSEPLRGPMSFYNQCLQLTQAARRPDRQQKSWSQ
PLCb3 inh: blocks human PLC-beta3 enzyme activity; Q01970; Purified PLC-beta3, fluorogenic substrate, fluorescence; AID 720704; inhibition, % at 12.2 µM; hit rate 0.18% among 370,000; in the data active = inhibition above about 11%;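 note: 0% = median of compound wells on plate and 100% = full blocker control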
ADAM10 ctr: inhibits human ADAM10 in ADAM17 exosite counter-screen; inhibition, % at 6.95 µM; recombinant ADAM10, EDANS/DABCYL FRET peptide cleavage, 3 h; hit rate 47% among 2,900; shares compounds with ADAM17 inh;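 active = mean inhibition over the triplicate runs exceeds the activity threshold set in the earlier primary screen, cut at about 20% in these data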;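 note: 0% = DMSO wells and 100% = marimastat wells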
ADAM17 confirm: human ADAM17 inhibition, confirmation; shares compounds with ADAM17 inh; recombinant ADAM17, EDANS/DABCYL QFRET peptide cleavage; inhibition, % at 6.95 µM; hit rate 65% among 2,900;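 active = mean inhibition across replicates above the hit cutoff set in the primary screen, cut at about 8.5% in these data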;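 note: 0% = DMSO wells and 100% = marimastat wells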
* hit, by the source's call; i = inactive; / = no result given.

SMILES	proKLK7 act	PLC-gamma1 inh	ADAM10 inh	ADAM17 inh	sPLA2-III inh	PLCb3 inh	ADAM10 ctr	ADAM17 confirm
O=C(NC1CCCCCCC1)c1c(O)c2ccccc2[nH]c1=O	-0.1	7.5	3.4	9.4*	-1.4	2.9	-5.5	1.4
CNc1oc(-c2ccccc2)nc1C#N	-14.3	-494.6	i	-317.8	1.1	i	/	/
O=c1c(Cc2ccc(Cl)cc2)c(O)ccn1Cc1cccc(Cl)c1	0.4	2.9	3.2	-1.7	-1.6	-1.7	/	/
CC(C)N1CCCCC(NC(=O)c2ccc(F)c(F)c2)C1=O (configuration not stated)	-0.6	1.8	-1.6	-0.4	6.4	5.4	/	/
Cc1ccccc1S(=O)(=O)NCc1cccnc1	-0.7	-1.9	0.2	1.3	-0.1	2.7	/	/
O=c1c2c(n3nnnc3n1Cc1ccc(Cl)cc1)-c1ccccc1CC21CCCC1	-0.8	-5.0	-6.7	-4.2	-0.3	-5.9	/	/
CC(=O)Nc1sc(C)c(C)c1C(=O)OCC(=O)NCc1ccccc1	-0.6	1.3	-3.3	-5.9	8.4	-4.7	/	/
COc1ccc(OC)c(NC(=O)CSc2nc(O)cc(=O)n2CC(C)C)c1	-0.1	-9.2	8.2	9.3*	4.2	-8.0	3.2	3.5
CC(=O)NC(c1cccs1)c1cc([N+](=O)[O-])c2cccnc2c1O (configuration not stated)	0.2	3.4	14.9	10.6*	16.2	5.7	36.4*	18.9*
COc1cccc(C=NNC(=O)CSc2nc3ccccc3[nH]2)c1O	-2.0	-18.2	16.9	10.2*	-36.1	-31.5	-7.0	-0.4
CC(=O)NC(C)C(=O)N1CCCC1C(=O)N1CCCC1C(=O)NC(C)C(=O)NC1C(=O)NC(CC(C)C)C(=O)NC2CCCCNC(=O)CCC(C(=O)NC(Cc3ccc(O)cc3)C(=O)O)NC(=O)C3CCC(=O)OCC(NC(=O)C4CCCN4C(=O)C(Cc4c[nH]c5ccccc45)NC2=O)C(=O)NC(CC(=O)OC1C)C(=O)NC(Cc1c[nH]c2ccccc12)C(=O)N3 (configuration not stated)	0.1	5.9	-2.1	-5.3	-14.5	2.0	/	/
O=C(Nc1ccc(Nc2ccccc2)cc1)c1ccc(Cl)cc1Cl	-0.1	-2.1	19.0	11.7*	11.3	-14.4	36.0*	25.1*
O=C(c1ccccc1[N+](=O)[O-])N(CCc1ccccc1)Cc1ccccc1	-0.2	0.4	-3.0	1.3	-0.9	-5.6	/	/
O=S1(=O)C=CCN1Cc1cn(Cc2cccc(Cl)c2)nn1	-0.3	-1.4	5.2	-2.6	0.1	4.9	/	/
COc1ccc(NC(=O)C(c2ccc(C)cc2)N(C)C(=O)Cc2cccs2)cc1 (configuration not stated)	0.2	7.4	7.3	9.0*	-3.0	3.9	2.1	6.2
COC(=O)C[C@@H]1CC[C@H]2[C@H](COc3ccc(NC(=O)c4cccc(C(F)(F)F)c4)cc3C(=O)N2C)O1	0.6	-0.8	-2.0	-3.1	-13.3	-3.2	/	/
CCC(CC)C(=O)Nc1c(C(=O)N2CCN(c3ccccc3)CC2)oc2ccccc12	0.1	-4.7	-6.3	9.3*	10.6	-18.9	3.0	3.9
COc1cc(F)ccc1-c1csc(C(C)(O)c2ccccc2)n1 (configuration not stated)	0.4	4.2	18.3	10.1*	-26.6	1.0	23.8*	11.4*
COc1ccc(C[C@H]2CN3C(=NC[C@@H]3C)N2CCNC(=O)CCC2CCCCC2)cc1	0.4	6.7	17.8	10.9*	-3.7	4.8	-11.0	-1.4
COC(CNC(=O)c1ccc2nc(-c3ccccc3)c(-c3ccccc3)nc2c1)OC	-8.4	-28.8	-265.6	-77.9	-0.1	-39.8	/	/
CC(OC(=O)c1cc(S(=O)(=O)Nc2ccc(F)cc2)ccc1Cl)C(=O)Nc1ccc2c(c1)OCCO2 (configuration not stated)	0.0	-0.1	12.3	9.8*	-34.8	-1.8	11.7	8.5
c1cc2c(cc1Cn1cnnn1)OCO2	-0.7	-4.8	1.9	-1.9	-2.3	-0.3	/	/
O=C(c1c(Cl)nc2sccn12)N1CCN(c2cccc(Cl)c2)CC1	0.1	6.7	9.9	9.1*	10.3	1.3	-8.2	-1.5
Cc1ccccc1NC(=O)c1cc(C(=O)c2cc(Cl)ccc2O)cn(-c2ccccc2C)c1=O	-4.5	-19.6	15.1	9.7*	-26.2	-26.9	5.0	7.9
CCN(C(=O)c1cc2c(=O)n3ccccc3nc2s1)C1CCCCC1	12.3	i	i	-399.3	-1.0	i	/	/
SMILES	proKLK7 act	PLC-gamma1 inh	ADAM10 inh	ADAM17 inh	sPLA2-III inh	PLCb3 inh	ADAM10 ctr	ADAM17 confirm
O=c1c(Cc2ccc(Cl)cc2Cl)c(O)ccn1Cc1ccc(Cl)cc1	0.3	4.0	19.1	10.8*	-7.8	-1.2	25.8*	16.2*
CN(C)c1ccc(/C=C2\SC(=S)N(Nc3ncc(C(F)(F)F)cc3Cl)C2=O)cc1	0.1	-35.5	-2.1	-0.5	-7.0	-43.9	/	/
CC(C)CNC(=O)OCc1cn(Cc2cccc(F)c2F)nn1	-0.1	-0.5	1.7	-7.7	7.4	0.4	/	/
CCOc1ccc(-n2c(SCC(=O)Nc3cccc4ccccc34)nnc2-c2cccs2)cc1	-0.6	4.4	3.7	5.1	6.7	-12.8	/	/
O=C(N[C@H](C(=O)N1CCC[C@H]1C(=O)NCc1ccccc1)c1ccccc1)c1ccc(Cl)cc1Cl	0.6	1.0	-1.0	-4.1	-3.0	0.3	/	/
C#CCNC(=O)C[C@H]1C[C@@]2(C(=O)OC)C(=C[C@H](C(C)C)O[C@@H]2C2CC2)N(CCc2ccc(OC)c(OC)c2)C1=O	0.3	-0.7	2.7	0.4	0.3	2.2	/	/
CCCC1CCC2(CCCN2CCOC(=O)Nc2ccc(F)cc2)CC1 (configuration not stated)	/	0.6	-2.6	-3.6	-18.6	-0.8	/	/
Cc1ccc(C)c(NC(=O)CSc2nnc(-c3cc(C)[nH]n3)n2N)c1	-0.6	7.1	-3.6	10.9*	1.1	-1.2	-3.2	-2.0
Cc1ccc(S(=O)(=O)N2CCN(c3ccc(C(F)(F)F)cc3[N+](=O)[O-])CC2)cc1	-0.7	2.5	18.5	10.3*	-7.5	0.7	21.6*	11.2*
c1ccc(-n2c(SCc3cccc4ccccc34)nnc2-c2ccccn2)cc1	0.1	2.7	3.0	9.2*	-6.9	-1.7	14.5	12.1*
O=C(NC1CCCCN(Cc2ccc(Cl)cc2)C1=O)c1ccc(F)c(F)c1 (configuration not stated)	-0.2	2.0	-0.9	-4.2	5.1	-2.1	/	/
Cc1ccc(C(=O)CC2C(=O)N(c3ccccc3)C(=S)N2c2ccccc2)cc1 (configuration not stated)	-0.1	1.4	15.5	9.3*	-36.3	2.2	44.5*	18.7*

Source: PubChem
